# Measurements: the supplement of paper PMC10646978
# ± gives the standard deviation.
# What was measured:
# Settings in all cases: modulator concentration 10 µM
# [1] = system: RAW-Dual (murine macrophage reporter line); assay: NF-kB reporter (SEAP) activity fold change vs agonist alone; higher = enhanced NF-kB activity
# Outline: (§1)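 RAW-Dual murine macrophage reporter cells were seeded at 50 000 per well in 384-well plates and pre-incubated 1 hour at 37 °C with compound pin-transferred to 10 μM final. After 1 hour, a PRR agonist was added and cells incubated overnight. Supernatant NF-κB (SEAP, QUANTI-Blue, 620 nm absorbance) and IRF (Lucia luciferase, QUANTI-Luc, luminescence) signals were divided by the mean agonist-only control on the same plate to give fold change. Two replicate plates were averaged, with errors by propagation.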
# [2] = system: RAW-Dual (murine macrophage reporter line); assay: IRF reporter (Lucia luciferase) activity fold change vs agonist alone; higher = enhanced IRF activity
# Outline: as §1
# [3] = system: RAW-Dual (murine macrophage reporter line); assay: viability score (confluency relative to resting cells, overnight) (fraction); higher = more viable, active = viable (0.7 or more)
# Outline: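 Compound was added at a final 10 μM to RAW-Dual macrophages in 384-well plates and left overnight. Confluency was imaged with IncuCyte, and two masks were generated in IncuCyte software over all imaged wells. Each viability score is confluency relative to resting cells, and a compound met the cutoff only when both masks were above 70% of resting cells.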
# [4] = agonist: CpG ODN 1826 0.5 ug/mL
Structure (SMILES),"NF-kB reporter [1, 4]",NF-kB reporter ([1]; agonist: LPS 0.1 ug/mL),NF-kB reporter ([1]; agonist: MPLA […]),IRF reporter ([2]; agonist: 3'3'-cGAMP 10 ug/mL),IRF reporter ([2]; agonist: LPS 0.1 ug/mL),IRF reporter ([2]; agonist: MPLA […]),viability score [3]
CC(C)c1c(CN(C)C(C)Cc2ccccc2)n(C)n(-c2ccccc2)c1=O (centres undefined) [Prestw-703],1.35 ± 0.082,1 ± 0.17,1.05 ± 0.067,0.792 ± 0.03,1.02 ± 0.073,0.995 ± 0.14,0.998 (active)
CC12CCC3C(CCC4CC(Cl)CCC43C)C1CCC2=O (centres undefined),0.925 ± 0.074,0.921 ± 0.077,0.906 ± 0.094,0.961 ± 0.11,0.953 ± 0.11,0.955 ± 0.16,1.05 (active)
CC12CCC3C(CCC4CC(O)CCC43C)C1CCC2=O (centres undefined),0.888 ± 0.066,1.04 ± 0.051,0.98 ± 0.021,0.949 ± 0.1,0.985 ± 0.033,0.972 ± 0.11,1.01 (active)
COc1ccc2c3c([nH]c2c1)C(C)=NCC3,0.359 ± 0.089,0.917 ± 0.046,0.852 ± 0.054,0.778 ± 0.038,0.771 ± 0.17,0.793 ± 0.15,1 (active)
CCCCCC(=O)NC(Oc1ccc([N+](=O)[O-])cc1)C(Cl)(Cl)Cl (centres undefined),0.988 ± 0.091,1.08 ± 0.07,1 ± 0.035,0.896 ± 0.22,1.06 ± 0.085,1.03 ± 0.069,1 (active)
COc1cc2c(c(OC)c1OC)-c1ccc(OC)c(=O)cc1[C@@H](NC(C)=O)CC2,2.45 ± 0.12,1.8 ± 0.14,2.47 ± 0.11,0.0843 ± 0.011,1.5 ± 0.13,1.91 ± 0.42,0.687 (inactive)
Cc1cc(OC(=O)C2CCCCC2)c2c3c(c(=O)oc2c1)CCC3,0.947 ± 0.094,1.01 ± 0.063,0.968 ± 0.058,0.948 ± 0.042,1.29 ± 0.13,1.13 ± 0.07,1.01 (active)
c1ccc2c(c1)Nc1ccccc1S2,1.02 ± 0.25,0.934 ± 0.048,0.881 ± 0.11,0.778 ± 0.026,1.31 ± 0.25,1.32 ± 0.13,0.939 (active)
OCC(O)Cc1ccc2c(c1)OCO2 (centres undefined),1.02 ± 0.096,0.831 ± 0.062,0.906 ± 0.093,0.988 ± 0.031,1.37 ± 0.19,1.53 ± 0.25,0.994 (active)
CN1C(=O)C(=Cc2nc3ccccc3c(=O)n2-c2ccccc2)c2ccccc21,1.01 ± 0.088,0.867 ± 0.097,1.65 ± 0.63,1.08 ± 0.052,1.32 ± 0.23,1.29 ± 0.24,1.05 (active)
Cc1cc(N2CCNCC2)c2ccccc2n1,0.0643 ± 0.01,0.789 ± 0.062,0.899 ± 0.092,0.561 ± 0.045,1.15 ± 0.31,1.15 ± 0.16,0.994 (active)
CN1C(=O)NC(=O)C(=Cc2cc(Br)cc(Cl)c2O)C1=O,0.19 ± 0.019,0.505 ± 0.026,1.32 ± 0.63,0.537 ± 0.042,1.11 ± 0.078,0.942 ± 0.079,1.01 (active)
CC[N+]1(C)CCCC(OC(=O)C(O)(c2ccccc2)c2ccccc2)C1 (centres undefined) [Prestw-760],0.921 ± 0.061,0.955 ± 0.092,0.966 ± 0.073,0.952 ± 0.038,1.13 ± 0.09,0.973 ± 0.18,0.994 (active)
C=C(C)C1Cc2c(ccc3c2OC2COc4cc(OC)c(OC)cc4C2C3=O)O1 (centres undefined),1.6 ± 0.13,1.02 ± 0.1,1.75 ± 0.18,0.515 ± 0.028,1.64 ± 0.27,2.07 ± 0.4,0.924 (active)
CCNCC.O=C(O)Cc1ccccc1Nc1c(Cl)cccc1Cl,1.16 ± 0.18,1.08 ± 0.38,0.993 ± 0.058,0.921 ± 0.034,1.21 ± 0.43,1.02 ± 0.11,0.993 (active)
CCCC(=O)c1ccc(N2CCNCC2)c(F)c1,0.404 ± 0.023,1.12 ± 0.069,0.961 ± 0.082,0.861 ± 0.043,1.4 ± 0.14,1.66 ± 0.18,0.951 (active)
O=C1NC(=O)N(c2ccccc2F)C(=O)C1=Cc1ccc(OCc2ccc([N+](=O)[O-])cc2)c(Cl)c1,0.917 ± 0.072,1.03 ± 0.068,0.894 ± 0.057,0.916 ± 0.049,1.22 ± 0.15,1.02 ± 0.065,1.01 (active)
COc1cc(C2c3cc4c(c(O)c3CC3COC(=O)C32)OCO4)cc(OC)c1OC (centres undefined),2.38 ± 0.14,1.31 ± 0.086,2.08 ± 0.14,0.0984 ± 0.0043,1.75 ± 0.2,1.92 ± 0.17,0.735 (active)
O=C1NC(=O)C(=Cc2cc(Br)ccc2OCc2ccc(Cl)cc2Cl)C(=O)N1,0.887 ± 0.05,0.945 ± 0.071,0.794 ± 0.058,0.949 ± 0.033,0.751 ± 0.11,0.822 ± 0.16,0.991 (active)
COc1cc(C2c3cc4c(cc3C(O)C3COC(=O)C23)OCO4)cc(OC)c1OC (centres undefined),1.37 ± 0.41,0.807 ± 0.077,1.08 ± 0.1,0.688 ± 0.021,1.19 ± 0.17,1.51 ± 0.22,0.967 (active)
Cl.Clc1ccc(C(OCCN2CCCCC2)c2ccccc2)cc1 (centres undefined),0.656 ± 0.26,0.756 ± 0.051,0.721 ± 0.049,0.543 ± 0.023,1.25 ± 0.15,1.24 ± 0.14,0.652 (inactive)
COc1ccc(CCNCc2ccc(OC)c(OC)c2OC)cc1OC,1.01 ± 0.11,0.876 ± 0.14,0.942 ± 0.052,0.927 ± 0.16,1.01 ± 0.044,0.997 ± 0.11,0.998 (active)
Cc1cc(C(=O)N2C3CCC2c2cncnc2C3)c(C)o1 (centres undefined),1.03 ± 0.087,1.06 ± 0.092,1 ± 0.036,0.974 ± 0.066,0.94 ± 0.06,0.832 ± 0.13,0.999 (active)
CCOC(=O)c1ccccc1-c1ccc(C=C2C(=O)NC(=O)N(c3cccc(C)c3)C2=O)o1,1 ± 0.18,0.965 ± 0.11,0.881 ± 0.069,1 ± 0.029,1.2 ± 0.14,1.09 ± 0.12,0.995 (active)
O=[N+]([O-])c1ccc(NCCc2ccccc2)c2ncccc12,0.971 ± 0.17,1.04 ± 0.086,1.6 ± 0.64,0.926 ± 0.032,1.25 ± 0.21,1.31 ± 0.2,0.997 (active)
CCC1(C)CC(CCNCc2ccccc2)(c2ccc(C)cc2)CCO1 (centres undefined),0.701 ± 0.29,1.15 ± 0.099,1.19 ± 0.18,0.57 ± 0.018,1.38 ± 0.14,1.76 ± 0.31,0.547 (inactive)
CCC1CN2CCC1CC2C(O)c1ccnc2ccc(OC)cc12 (centres undefined),1.05 ± 0.25,1.16 ± 0.066,1.1 ± 0.08,0.565 ± 0.021,1.21 ± 0.17,1.33 ± 0.26,0.983 (active)
